This note sets out measurements from PubChem BioAssay (NCI).

Among the test systems are SR leukemia; RPMI-8226 leukemia; OVCAR-8 ovarian; OVCAR-5 ovarian; OVCAR-4 ovarian; SK-OV-3 ovarian; IGROV1 ovarian; OVCAR-3 ovarian; HS 578T breast; NCI/ADR-RES ovarian.
Common to all, as to experiment: NCI-60 one-dose screen, 48 h (100 = growth as untreated, 0 = no growth, -100 = all killed)
Details in all cases: 10 µM unless noted

This is part of a sample that, as a whole, favours compounds with a hit. Of some 83,000 tested, about 20% had one in any assay.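 The test compound was applied at a single concentration to cells in 96-well plates for 48 hours, and percent growth was recorded.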 Values without a mark were called inactive. The source made the active and inactive calls. How the source made its calls: active means growth percent below 10; inactive means the rest.

With `CC(=O)Nc1ccc(O)c(C)c1`, the growth in the assay on SR leukemia is 94.6%; in the assay on RPMI-8226 leukemia, 105%; in the assay with OVCAR-8 ovarian, 100%; in the assay on OVCAR-5 ovarian, 104%; with OVCAR-4 ovarian, 100%; in the assay with SK-OV-3 ovarian, 105%. The growth with IGROV1 ovarian was 110%; in the assay on OVCAR-3 ovarian it was 107%; with HS 578T breast, 107%.

As for `C=CC(C)C(C)(C)O` (configuration not stated), the growth with SR leukemia was 97.6%; with RPMI-8226 leukemia, 109%; in the assay on OVCAR-8 ovarian, 108%; in the assay on OVCAR-5 ovarian, 98.7%; in the assay with OVCAR-4 ovarian it was 113%; with SK-OV-3 ovarian it was 106%. In addition, the growth was 102% with IGROV1 ovarian, 102% in the assay on OVCAR-3 ovarian, 96.3% with HS 578T breast and 98.3% with NCI/ADR-RES ovarian.

For the molecule `CCCCNC(=O)c1ccc(OCC)cc1`, the growth is 104% in the assay on SR leukemia; 99.1% in the assay on RPMI-8226 leukemia; 103% with OVCAR-8 ovarian; 96.1% in the assay on OVCAR-5 ovarian; 101% in the assay on OVCAR-4 ovarian; 98.7% in the assay on SK-OV-3 ovarian. Moreover, the growth with IGROV1 ovarian was 108%; in the assay on OVCAR-3 ovarian, 105%; in the assay on HS 578T breast, 101%.

On to `CC(C)C(=O)OCCOc1ccc(C(C)(C)C)cc1`, for which the growth in the assay on SR leukemia is 98.6%; in the assay with RPMI-8226 leukemia it was 97.7%; with OVCAR-8 ovarian it was 99.5%; with OVCAR-5 ovarian it was 103%; in the assay with OVCAR-4 ovarian, 98.6%; with SK-OV-3 ovarian it was 108%. Moreover, the growth was 104% with IGROV1 ovarian, 107% in the assay with OVCAR-3 ovarian, 93.9% in the assay with HS 578T breast and 100% with NCI/ADR-RES ovarian.

Take `COc1cccc2c1Cc1ccccc1-2`: the growth is 121% in the assay with SR leukemia; 99.8% in the assay with RPMI-8226 leukemia; 112% with OVCAR-8 ovarian; 107% in the assay with OVCAR-5 ovarian; 98.9% with OVCAR-4 ovarian; 115% in the assay on SK-OV-3 ovarian. Besides, the growth with IGROV1 ovarian is 115%; in the assay with OVCAR-3 ovarian it was 112%; in the assay with HS 578T breast, 103%.

Take `Cn1/c(=N\N=C\c2ccccc2OCCO)sc2ccccc21`: the growth in the assay on SR leukemia is 89%; in the assay with RPMI-8226 leukemia it was 81%; in the assay with OVCAR-8 ovarian, 100%; in the assay with OVCAR-5 ovarian, 104%; with OVCAR-4 ovarian, 106%; in the assay with SK-OV-3 ovarian, 104%. The growth was 70.2% in the assay on IGROV1 ovarian, 95.2% with OVCAR-3 ovarian, 99.8% in the assay with HS 578T breast and 109% with NCI/ADR-RES ovarian.

Take `CC(C)C1CCC(C)C(O)C1` (configuration not stated): the growth with SR leukemia was 96.1%; with RPMI-8226 leukemia, 101%; with OVCAR-8 ovarian it was 99.1%; with OVCAR-5 ovarian, 108%; in the assay on OVCAR-4 ovarian it was 108%; with SK-OV-3 ovarian it was 106%. In addition, the growth is 104% in the assay with IGROV1 ovarian, 105% in the assay on OVCAR-3 ovarian, 93.5% in the assay with HS 578T breast and 103% in the assay on NCI/ADR-RES ovarian.

For the molecule `NC(=O)OCCO`, the growth in the assay with SR leukemia was 94.5%; in the assay on RPMI-8226 leukemia, 104%; in the assay on OVCAR-8 ovarian it was 104%; with OVCAR-5 ovarian it was 107%; in the assay on OVCAR-4 ovarian, 109%; in the assay with SK-OV-3 ovarian it was 105%. The growth in the assay on IGROV1 ovarian was 108%; with OVCAR-3 ovarian it was 102%; in the assay with HS 578T breast, 99.2%; in the assay with NCI/ADR-RES ovarian it was 105%.

Take `CN1CCN(C(=S)S)CC1`: the growth with SR leukemia was 104%; in the assay on RPMI-8226 leukemia it was 102%; with OVCAR-8 ovarian, 109%; in the assay with OVCAR-5 ovarian, 106%; in the assay with OVCAR-4 ovarian it was 127%; in the assay on SK-OV-3 ovarian, 111%. Further, the growth with IGROV1 ovarian was 74.4%; with OVCAR-3 ovarian, 115%.

`O=c1[nH]c(=O)c2cc(Cl)cc(Cl)c2[nH]1`: the growth with SR leukemia was 94.3%; in the assay on RPMI-8226 leukemia, 104%; in the assay on OVCAR-8 ovarian it was 101%; with OVCAR-5 ovarian, 116%; in the assay with OVCAR-4 ovarian, 101%; in the assay on SK-OV-3 ovarian it was 118%. In addition, the growth with IGROV1 ovarian was 90.6%; in the assay with OVCAR-3 ovarian, 126%.

Take `CCC(C)c1c(N)n(S(=O)(=O)c2ccc(C)cc2)oc1=O` (configuration not stated): the growth was 107% with SR leukemia; 100% in the assay with RPMI-8226 leukemia; 96.6% in the assay with OVCAR-8 ovarian; 99.1% in the assay with OVCAR-5 ovarian; 109% in the assay on OVCAR-4 ovarian; 113% in the assay on SK-OV-3 ovarian. Moreover, the growth is 88.7% in the assay with IGROV1 ovarian, 118% with OVCAR-3 ovarian, 130% with HS 578T breast and 120% in the assay with NCI/ADR-RES ovarian.

For `CCNC(=O)Oc1ccc[nH]c1=O`, the growth in the assay with SR leukemia is 76.4%; with RPMI-8226 leukemia, 93.4%; with OVCAR-8 ovarian it was 25.9%; with OVCAR-5 ovarian, 102%; with OVCAR-4 ovarian it was 98.3%; with SK-OV-3 ovarian it was 103%. Besides, the growth is 97.9% in the assay on IGROV1 ovarian, 112% in the assay with OVCAR-3 ovarian and 95.2% with HS 578T breast.

On to `Nc1c(O)c(S(=O)(=O)O)c(O)c2c1C(=O)c1ccccc1C2=O`, for which the growth in the assay with SR leukemia is 13.8%; in the assay with RPMI-8226 leukemia it was 11.5%; in the assay with OVCAR-8 ovarian, 27.8%; in the assay on OVCAR-5 ovarian it was 42.8%; with OVCAR-4 ovarian, 26.1%; in the assay with SK-OV-3 ovarian, 22.9%. The values for the growth with IGROV1 ovarian, in the assay on OVCAR-3 ovarian and in the assay on HS 578T breast were 19.2%, 8.87% (active) and 59.7%, respectively.

For `COC(CCCl)c1ccc(Cl)cc1` (configuration not stated), the growth with SR leukemia was 90.2%; with RPMI-8226 leukemia, 100%; in the assay with OVCAR-8 ovarian, 96.9%; in the assay with OVCAR-5 ovarian it was 96.2%; in the assay on OVCAR-4 ovarian it was 108%; in the assay with SK-OV-3 ovarian, 106%. Also, the results for the growth in the assay with IGROV1 ovarian and with OVCAR-3 ovarian were 100% and 109%, respectively.

As for `COc1ccc(Br)c(C=O)c1`, the growth in the assay on SR leukemia was 8.35% (active); with RPMI-8226 leukemia, 22.2%; in the assay on OVCAR-8 ovarian it was 69.1%; in the assay with OVCAR-5 ovarian it was 93.1%; in the assay with OVCAR-4 ovarian, 88.5%; in the assay with SK-OV-3 ovarian, 103%. Moreover, the growth with IGROV1 ovarian was 92.3%; in the assay on OVCAR-3 ovarian, 74.2%.
